# HIF activator = HIF pathway transcriptional activation | U2OS HRE-luciferase reporter, luminescence; normalized: DMSO 0%, desferrioxamine 100% | activation, % at 7.5 µM (by protocol) | 300,000 compounds, 0.32% hits | AID 1910;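 active means mean activation of at least 10% of the iron chelator positive control signal, with at least half of replicates also reaching 10%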
# M18AAP inhibitor = blocks P. falciparum M18 aspartyl aminopeptidase; recombinant PfM18AAP, H-Glu-NHMec fluorogenic cleavage; inhibition, % at 7.35 µM; 290,000 compounds, 1.2% hits; AID 1822;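 active means inhibition above the campaign mean inhibition over all tested compounds plus 3 SD, cut at about 28% in these data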;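 further: 0% = plate median of test compound wells and 100% = 2 mM ZnCl2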
# ALR inh = blocks human ALR sulfhydryl oxidase activity; 290,000 compounds, 3.8% hits; inhibition, % (concentration not given with the values); purified ALR, DTT oxidation, H2O2 HRP-luminol luminescence; P55789; AID 485317;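 active means mean replicate inhibition above about 79%, with every replicate also reaching it, limit read from the data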
# Target sequence (P55789 whole entry, looked up): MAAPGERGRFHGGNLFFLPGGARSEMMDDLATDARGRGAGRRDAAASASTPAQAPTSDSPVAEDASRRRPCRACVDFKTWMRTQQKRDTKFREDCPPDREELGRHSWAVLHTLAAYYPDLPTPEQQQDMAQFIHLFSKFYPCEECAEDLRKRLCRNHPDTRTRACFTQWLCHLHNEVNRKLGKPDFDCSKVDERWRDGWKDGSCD
# Mot1-301 SUMO = blocks SUMOylation pathway, rescuing yeast Mot1-301 growth; S. cerevisiae Mot1-301 growth rescue, ATP luminescence, 38.5C; percent above DMSO median, 100 means doubled; growth rescue, % at 18.8 µM; 320,000 compounds, 1% hits; AID 2716;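 active means every valid replicate shows activation above 250% relative to neutral control wells; inactive means the rest, any valid replicate at or below 250%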;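 further: OY570 slx delta 5 strain wells were the positive control but not used for scaling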
# Mot1 SUMO dose = yeast SUMO pathway inhibition in dose response; growth activity, percent, % at 42 µM; S. cerevisiae Mot1-301 galactose growth, ATP luminescence, 24 h; -100 = growth of slx-deleted rescue strain; shares compounds with Mot1-301 SUMO; 2,300 tested, under 10 active; AID 493004;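 active means Signal drops as the depositor expects, and the fitted half-maximal dose is no more than ten times the top valid tested dose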;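 further: more negative values mean stronger growth rescue toward the control strain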
# Starred values were filed as active, the others as inactive; x = not tested or not shown; + = active, no number; [ ] = remark or other dose. An excerpt weighted towards active compounds, which were near 5.3% of everything screened.
SMILES,HIF activator,M18AAP inhibitor,ALR inh,Mot1-301 SUMO,Mot1 SUMO dose
Cc1sc2nc(CN3CCCC3)nc(NCc3ccncc3)c2c1C,0,-4,x,802*,0
Cc1ccc(NC(=O)Cn2nnc(C(=O)NCc3ccc4c(c3)OCO4)c2N)cc1,-1,-5,3,550*,0
CCCc1nn2c(=O)cc(CSCC(=O)Nc3ccc(OC)cc3)nc2s1,-1,3,22,539*,1
CCn1nc(C)cc1C(=O)N1CCCC(C(=O)c2ccc(OC)cc2C)C1 (stereo not given),0,5,x,437,x
CC(=O)Cc1nsc(Nc2cccc(C)c2)n1,x,0,x,901*,0
CN1/C(=C\C(=O)COC(=O)c2ccc([N+](=O)[O-])o2)C(C)(C)c2ccccc21,0,1,-215,428*,-1
O=C(O)c1c2c(nc3ccc(S(=O)(=O)N4CCC(C(=O)NC5CCCCCC5)CC4)cc13)CCCC2,-1,2,x,-10,x
O=C(/C=C/c1ccccc1)NNc1ccc(Cl)cc1,0,12,-6,200,x
O=[N+]([O-])c1cc(C(F)(F)F)cc([N+](=O)[O-])c1N1CCCNCC1,0,1,-7,213,x
COCC(C)NC(=O)c1cc(-c2cccc(OC)c2)on1 (stereo not given),3,1,-5,-7,x
CCn1cnc2cc(NCc3nc4ccccc4n3C)ccc21,0,0,33,-16,x
Cc1ccc(C(=O)OCC(=O)NC(C)c2ccccc2)cc1C (stereo not given),x,x,-1,15,x
CSc1ccc(-c2nc(CSCC(=O)NCCCN3CCOCC3)c(C)o2)cc1,0,-1,x,-23,x
O=C(NCC(c1cccnc1)N1CCN(c2ccc(F)cc2)CC1)c1ccccc1 (stereo not given),0,1,50,15,x
Cc1ccc(S(=O)(=O)N/N=C/c2cccn2-c2ccc(Cl)cc2)cc1,0,-9,32,-12,x
N#CC1=C(N)Nc2ncnn2C1c1ccc(F)cc1 (stereo not given),1,26,0,1,x
NNC(=O)c1[nH]c2ccccc2c1-c1ccccc1,1,4,-1,653*,-1
CCOC(=O)c1c(C)n(C)c2cc(-c3cccc(C(F)(F)F)c3)c(O)cc12,0,-4,0,1,x
COc1cc(Cn2c(=O)c3c(OC)c(C)cnc3n(C)c2=O)cc(OC)c1,0,10,26,19,x
Cn1c(O)c(N=NC(=O)CNC(=O)c2cccnc2)c2ccccc21,0,8,-1,-8,x
Nc1ccc(Nc2nc3ccccc3[nH]2)cc1,-4,-29,42,-8,x
O=S(=O)(NCC1CCCO1)c1cc(Cl)ccc1Br (stereo not given),0,-16,2,467*,1
O=C(CCCc1nc(-c2ccc(Cl)cc2)no1)NC1CCCCC1,0,-10,3,861*,1
Cc1ccn2c(NC3CCCCC3)c(-c3cccc(-c4cccc(Cl)c4)c3)nc2c1,-8,x,x,-14,x
COC(=O)c1c(NC(=O)c2ccc(N(C)S(=O)(=O)c3ccc(C)cc3)cc2)sc2c1CCCC2,0,-14,-28,15,x
SMILES,HIF activator,M18AAP inhibitor,ALR inh,Mot1-301 SUMO,Mot1 SUMO dose
COc1ccc([N+](=O)[O-])cc1NC(=O)C1CCCN1S(=O)(=O)c1cccs1 (stereo not given),0,x,8,418*,0
Cc1ccc2c(c1)N(CC(=O)NCCCN1CC(C)CC(C)C1)C(=O)c1cccnc1O2 (stereo not given),0,2,0,-3,x
CC(C)(C)c1nnc2sc(SCC(=O)c3ccc4c(c3)OCCO4)nn2c1=O,2,3,x,-4,x
O=C1C2CCCN2C(=S)N1C1CCCCC1 (stereo not given),2,6,-3,622*,-1
Cc1[nH]c2ccccc2c1/C=N/NC(=O)c1cccc(Br)c1,1,5,4,497*,0
COc1ccc(OCC(=O)O/N=C(\N)Cc2ccc(Cl)cc2)cc1,0,5,-11,+,0
O=C(O)[C@@H]1CC(O)CN1C(=O)CCc1c[nH]c2ccccc12 (stereo not given in full),-2,-3,-2,9,x
CCOC(=O)c1sc(NC(=O)C(CC)OC(=O)c2ccco2)nc1C (stereo not given),0,-15,6,889*,0
CCCCCC(=O)Nc1ccccc1N1CCN(c2ccccc2)CC1,-1,-13,15,2,x
O=C(Cc1cccs1)Nc1nnc(-c2ccncc2)s1,0,-3,-8,+,0
C=CCn1c(SCC(=O)Nc2ccc3c(c2)OCO3)nnc1-c1ccccc1OC,0,6,-4,-3,x
C/C(=N\Nc1cccc2cccnc12)c1ccccc1O,2,1,2,-9,x
NS(=O)(=O)c1ccc(CCNC(=O)CN2CCN(c3ccc(F)cc3)CC2)cc1,0,9,35,650*,1
C=CCSC1=C(C#N)C(c2ccc(C(C)C)cc2)CC(=O)N1 (stereo not given),0,-5,7,405*,1
CC(=O)c1ccc(Oc2cc(C)nc(N3CCOCC3)n2)cc1,1,-15,-4,436*,1
Cc1[nH]nc2c1C(c1cccs1)C1=C(CC(C)(C)CC1=O)N2 (stereo not given),1,0,12,662*,0
CC(C)COP(=O)(c1ccc(N(C)C)cc1)C(O)c1ccccc1 (stereo not given),0,0,11,-19,x
COC(=O)[C@H](Cc1ccccc1)NC(=O)NC(C)CCc1ccccc1 (stereo not given in full),0,2,-17,871*,0
CC(=O)N1CCN(c2ccc(NC(=O)c3ccco3)cc2)CC1,1,3,26,7,x
CCC(=O)N1c2ccc(S(=O)(=O)N3CCN(c4cc(C)ccc4C)CC3)cc2CC1C (stereo not given),0,1,6,155,x
C[C@@]12C(=O)Nc3ccc(F)cc3C(=O)N1[C@H]1c3ccccc3OC[C@@H]1[C@@H]2c1ccccc1,x,x,3,+,0
COc1c2ccoc2nc2c(OC)c(OC[C@@H](O)C(C)(C)O)ccc12,x,x,-12,724*,-1
CSc1cccc(NC(=S)N2CCC(N(C)C(C)C)CC2)c1,0,11,-1,-18,x
CCOc1ccc(/C=N/NC(=O)c2ccc(CSc3nc4ccccc4[nH]3)cc2)cc1,0,-4,7,508*,0
COc1cccc(NC(=O)CCC(=O)Nc2ccc3nc(N4CCOCC4)cc(C)c3c2)c1,3,12,-26,-8,x
C/C(=C\C(=O)N1CCc2ccccc21)C(=O)O,-1,-2,7,587*,2
CN1C(=O)CC(C(=O)O)SC1=Nc1ccc(F)cc1 (stereo not given),0,10,-4,-3,x
O=C(O)/C=C\C(=O)NC1CCCCC1,0,-8,-4,509*,1
CCOC1(OCC)C(c2ccc(Cl)cc2)C(C#N)(C#N)C1(OCC)OCC (stereo not given),0,-14,x,495*,-1

# Compound activity deposited in PubChem BioAssay by several laboratories.
